According to the supplement of paper PMC7156485:
± gives the standard deviation of the averaged measurements.

Assays:
Conditions in all cases: concentration: 10 µM; 24 h
HCC1569 [1] = experiment: cell number relative to DMSO (% of DMSO); higher = more cells (less growth inhibition / toxicity)
How it was run: (§1)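 Compounds were applied at 10 µM for 24 h at 37 °C, in triplicate, to HCC1569 and TDF cells. The cells were then fixed and stained for H1.0, and nuclei were counterstained with DAPI. Nuclear H1.0 intensity or cell number is reported relative to the plate control as a percent, taking the median of replicates. Smoothing for positional effects was applied to HCC1569 values only.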

TDF [2] = experiment: as above
How it was run: as §1

TDF [3] = experiment: H1.0 immunofluorescence intensity relative to DMSO (% of DMSO); higher = stronger H1.0 induction, active = 120 or more
How it was run: as §1

HCC1569 [4] = experiment: H1.0 immunofluorescence intensity relative to DMSO (% of DMSO); higher = stronger H1.0 induction, active = 140 or more
How it was run: as §1
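Throughout, for H1.0 immunofluorescence intensity relative to DMSO: TDF is a line of transformed human dermal fibroblasts of mesenchymal origin.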
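Throughout, for cell number relative to DMSO: TDF denotes transformed human dermal fibroblasts of mesenchymal origin.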

Compound	cell number (HCC1569 [1])	cell number (TDF [2])	H1.0 immunofluorescence intensity (TDF [3])	H1.0 immunofluorescence intensity (HCC1569 [4])
CCCCCC(O)C=CC1C(O)CC(=O)C1CC=CCCCC(=O)O (stereo unspecified) [Prostaglandin E2]	100 ± 2.4	102 ± 6.3	95.7 (inactive)	100 (inactive)
CCOc1ccc(C(Nc2ccccn2)c2ccc3ccc(C)nc3c2O)cc1C (stereo unspecified)	87.7	84.1	94.8 (inactive)	115 (inactive)
CCCn1c(=O)[nH]c(=O)c2[nH]cnc21 [3-n-Propylxanthine]	104	105	92.3 (inactive)	101 (inactive)
CCCn1c(=O)c2[nH]c(C3CCCC3)nc2n(CCC)c1=O [8-Cyclopentyl-1,3-dipropylxanthine]	101	92.5	99.5 (inactive)	93.7 (inactive)
Cn1cc(C=C2C(=O)Nc3ccc(S(N)(=O)=O)cc32)c2ccccc21 [Syk Inhibitor]	84.1	95.3	82.7 (inactive)	132 (inactive)
O=C(O)C1=CC(=NNc2ccc(S(=O)(=O)Nc3ccccn3)cc2)C=CC1=O [Sulfasalazine]	106	102	93 (inactive)	88.7 (inactive)
CN(C)C(=N)N=C(N)N [Metformin]	100	94	95.9 (inactive)	101 (inactive)
Cc1ccc(NC(=O)CCCCCC(=O)Nc2ccccc2N)cc1 [N~1~-(2-aminophenyl)-N~7~-(4-methylphenyl)heptanediamide]	96.1	70.6	113 (inactive)	214 (active)
CC1(C)OC2CC(=O)OCC23C1CC(=O)C1(C)C3CCC2(C)C(c3ccoc3)OC(=O)C3OC321 (stereo unspecified) [Limonin]	103	104	92.2 (inactive)	90 (inactive)
